Experimental data published in ChEMBL document CHEMBL3433997, “St. Jude Leishmania screening dataset” (2016).

Legend:
Type in all cases: functional
[1] = target: Solute carrier family 2, facilitated glucose transporter member 1 (Homo sapiens) (UniProt P11166); experiment: ST_JUDE_LEISH: Cytotoxicity at 2uM final concentration against transgenic Leishmania Mexicana promastigotes LmGLUT1 that are glucose transport deficient and complemented with the human glucose transporter GLUT1. Activity is measured by DNA content using SYBR green in vitro
Sequence of Solute carrier family 2, facilitated glucose transporter member 1 (Homo sapiens) (P11166 whole entry): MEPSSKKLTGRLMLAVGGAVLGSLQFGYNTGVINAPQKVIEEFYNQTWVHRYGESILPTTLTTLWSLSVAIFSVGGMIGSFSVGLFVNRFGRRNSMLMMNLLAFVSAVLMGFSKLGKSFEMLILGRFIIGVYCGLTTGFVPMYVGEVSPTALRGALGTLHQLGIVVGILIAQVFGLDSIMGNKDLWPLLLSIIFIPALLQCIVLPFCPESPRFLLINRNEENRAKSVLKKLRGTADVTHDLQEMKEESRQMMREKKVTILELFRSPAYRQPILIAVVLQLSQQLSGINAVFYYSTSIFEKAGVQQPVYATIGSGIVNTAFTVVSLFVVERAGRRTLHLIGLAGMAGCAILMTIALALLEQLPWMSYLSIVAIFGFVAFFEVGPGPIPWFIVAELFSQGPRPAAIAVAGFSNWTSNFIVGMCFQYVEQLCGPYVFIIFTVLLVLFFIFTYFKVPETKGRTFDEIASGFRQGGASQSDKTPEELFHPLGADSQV

[2] = target: Hexose transporter 1 (Plasmodium falciparum) (UniProt O97467); experiment: ST_JUDE_LEISH: Cytotoxicity at 2uM final concentration against transgenic Leishmania Mexicana promastigotes LmPfHT that are glucose transport deficient and complemented with the Plasmodium falciparum hexose transporter. Activity is measured by DNA content using SYBR green in vitro
[3] = target: Glucose transporter (Leishmania mexicana) (UniProt O61059); experiment: ST_JUDE_LEISH: Cytotoxicity at 2uM final concentration against transgenic Leishmania Mexicana promastigotes LmGT2 that are glucose transport deficient and complemented with the L. Mexicana glucose transporter 2. Activity is measured by DNA content using SYBR green in vitro

CCc1nc2c(N)nc(N)nc2nc1-c1ccc(OC)cc1
inhibition [1]: 0.85%
inhibition [2]: 0.84%
inhibition [3]: 1.23%

Cc1ccc(-c2cc(C(=O)Nc3ccc(S(=O)(=O)N4CCCCC4)cc3)[nH]n2)c(O)c1
inhibition [1]: 0.86%
inhibition [2]: 1.9%
inhibition [3]: -0.53%

O=C(/C=C/c1cccc(Br)c1)NCCCCCN1CCC(c2c[nH]c3ccccc23)CC1
inhibition [1]: 3.71%
inhibition [2]: 2.1%
inhibition [3]: 5.42%

CCOc1cc(CC)ccc1C1CCN(CCN2CCC(NC(=O)c3ccc(-c4ccc(C#N)cc4)cc3)CC2)CC1
inhibition [1]: -0.43%
inhibition [2]: 0.77%
inhibition [3]: 1.19%

NC(=O)c1ccccc1OCC(=O)Nc1cccc(-c2ccc(-c3nc4cc(C(F)(F)F)ccc4[nH]3)cc2)c1
inhibition [1]: 4.44%
inhibition [2]: 3.99%
inhibition [3]: 2.79%

CC(C)(C)c1ccc(NC(=O)c2ccc(CN3CCCN(Cc4ccsc4)CC3)cc2)cc1
inhibition [1]: 9.06%
inhibition [2]: 10.4%
inhibition [3]: 11.9%

CC1CCN(CC[C@H]2CCCN2S(=O)(=O)c2cccc(NC(=O)c3cc4ccccc4s3)c2)CC1
inhibition [1]: 4.95%
inhibition [2]: 6.97%
inhibition [3]: 3.15%

O=C(Cc1c[nH]cn1)Nc1cccc(-c2ccc(-c3nc4cc(C(F)(F)F)ccc4[nH]3)s2)c1
inhibition [1]: -5.22%
inhibition [2]: -3.59%
inhibition [3]: -0.81%

CCc1ccc(OCCCON2C(=N)N=C(N)NC2(C)C)cc1
inhibition [1]: -1.61%
inhibition [2]: 1.92%
inhibition [3]: 3.21%

COc1ccc(CN2CCN(CC(=O)Nc3cc(Cl)ccc3-n3cncn3)CC2)cc1F
inhibition [1]: -1.01%
inhibition [2]: 1.82%
inhibition [3]: -0.67%

Oc1ccccc1CCNCC1CCc2ccccc2C1 (stereo unspecified)
inhibition [1]: -0.47%
inhibition [2]: -0.01%
inhibition [3]: 0.73%

O=[N+]([O-])c1cccc(CNC2CCN(Cc3ccc(C(F)(F)F)cc3)CC2)c1
inhibition [1]: 2.18%
inhibition [2]: 2.08%
inhibition [3]: 3.71%
